The list is not random: actives were taken first. Their share in the collection is about 2.1%.
uPA surface inh = inhibitors of cell surface uPA generation | cell surface uPA generation assay, qHTS | hit rate 0.31% among 330,000 | Potency, µM (titrated, usually from 38.3 µM), inactives show at the highest dose activity change, negative = inhibition, usual class: inhibitors; active = well fitted inhibition curve with a large enough effect; inconclusive = small, poorly fitted or top-dose-only effect; inactive = no such curve, though single readings can be large or run the other way; tested in mouse RAW 264.7 cells; note: potency is the fitted concentration of half-maximal effect; % is set by controls: 0 for no effect and ±100 for the full control effect; nearly all actives have a fitted effect of over 55% in size
Mito fusion act = mitochondrial division inhibition or fusion activation. S. cerevisiae fusion-defective mutant growth rescue, CellTiterGlo 48 h. Potency, µM (series often up to 46.1 µM), inactives show top-dose growth rescue (activation), actives largely listed as activators. hit rate 0.23% among 320,000; note: potency is the fitted concentration of half-maximal effect; % of control where 0% means no effect; nearly all actives have a fitted effect of over 45% in size
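Yeast fusion mutant, YPEG (non-fermentable carbon), compound, 48 h at 37C non-permissive; CellTiterGlo added, 10 min RT, luminescence read. Rescued growth = division inhibition.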
Giardia kill = kills Giardia lamblia; Giardia lamblia trophozoite viability; activity change, % at 7.66 µM, hits read low; hit rate 0.15% among 340,000; AID 540267; in the data active = activity change below about -80%; inconclusive = between about -30% and that limit;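 note: parasites exposed to compound for two days anaerobically before the ATP read; % is set by controls: 0 for no effect and ±100 for the full control effect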
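ATP-content bioluminescence gauges trophozoite survival. Cells (100/well) receive compound and incubate anaerobically for 48 hrs at 37 deg C; detection reagent follows for 15-30 min at room temperature.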
p53 reactivation = mutant p53 re-activation in reporter cells; H1299 p53-A138V BP100-luciferase reporter, luminescence, 24 h; Potency, µM (highest dose often 92.2 µM), without a hit: at the top dose activity change, positive = activation, most hits filed as activators; hit rate 0.063% among 320,000; note: potency is the fitted concentration of half-maximal effect; % of control where 0% means no effect; nearly all actives have a fitted effect of over 45% in size
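p53-null H1299 cells stably carrying temperature-sensitive p53-A138V and a BP100-luciferase reporter were pinned with compounds (4-point, 1:5 series) and held 24 hrs at 37 deg C. Luminescence was read 10 min after detection reagent.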
ClpP mod = qHTS Assay for Activators of ClpP; ATP-dependent Clp protease proteolytic subunit (Bacillus subtilis (strain 168)), P80244; purified B. subtilis ClpP, FRET peptide cleavage, 20 min; Potency, µM (series often up to 57.5 µM), inactives show at the highest dose activity change, negative = active; hit rate 1.9% among 340,000; active = well fitted falling curve with a large enough effect; inconclusive = small, poorly fitted or top-dose-only effect; inactive = no such curve, though single readings can be large or run the other way; note: potency is the fitted concentration of half-maximal effect; the source files actives as falling curves though it sought activators and does not explain the sign; nearly all actives have a fitted effect of over 65% in size
Target sequence (P80244 whole entry, looked up): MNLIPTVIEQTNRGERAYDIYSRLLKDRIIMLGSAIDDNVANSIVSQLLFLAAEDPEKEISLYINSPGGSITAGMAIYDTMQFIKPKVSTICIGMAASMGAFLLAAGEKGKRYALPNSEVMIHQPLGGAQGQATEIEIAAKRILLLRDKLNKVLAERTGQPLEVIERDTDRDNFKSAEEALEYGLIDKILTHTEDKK
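ClpP 10 microg/mL final, pH 8 Tris/KCl buffer with BSA, glycerol, Tween-20; compound pinned in; FRET-FV substrate; RT 20 min; Ex320/Em430; ΔFRET vs ADEP 5.8 microM, DMSO, no enzyme.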
B2AR arrestin = agonists driving beta-arrestin recruitment to human beta2-adrenergic receptor | AID 492947 | P07550 | Potency, µM (doses to about 46.1 µM), inactives show top-dose activation, hits mostly activators | beta-arrestin recruitment to beta2AR, cell-based reporter | hit rate 0.02% among 330,000;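 note: potency is the fitted concentration of half-maximal effect; 0% = DMSO controls and full agonism = EC100 isoproterenol or metaproterenol; nearly all actives have a fitted effect of over 65% in size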
Target sequence (P07550 whole entry, looked up): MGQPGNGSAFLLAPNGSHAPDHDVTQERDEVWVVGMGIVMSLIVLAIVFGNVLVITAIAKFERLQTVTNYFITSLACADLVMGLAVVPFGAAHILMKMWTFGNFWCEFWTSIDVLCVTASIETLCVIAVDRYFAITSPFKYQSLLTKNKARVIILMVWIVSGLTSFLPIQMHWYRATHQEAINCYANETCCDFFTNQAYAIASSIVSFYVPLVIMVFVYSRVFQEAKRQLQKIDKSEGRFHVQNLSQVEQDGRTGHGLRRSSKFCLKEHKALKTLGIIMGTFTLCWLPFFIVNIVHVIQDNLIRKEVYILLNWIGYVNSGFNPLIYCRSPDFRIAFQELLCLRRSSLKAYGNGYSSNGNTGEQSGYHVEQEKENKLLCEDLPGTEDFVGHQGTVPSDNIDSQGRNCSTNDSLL
Starred values were filed as active, the others as inactive; ? = inconclusive; nt = not tested or not shown. Unless noted, calls come from the whole dose curve; as a rule, active = well fitted curve in the direction sought with a large enough effect; inconclusive = small, poorly fitted or top-dose-only effect, or another doubt; inactive = no such curve, though single readings can be large; an effect the other way counts as inactive or inconclusive.

SMILES	uPA surface inh	Mito fusion act	Giardia kill	p53 reactivation	ClpP mod	B2AR arrestin
COc1cc2ccccc2cc1C(=O)OCC(=O)c1c(N)n(C)c(=O)n(C)c1=O	-2%	0%	6	-11%	32µM*	0%
O=C(O)Cn1c(-c2ccccn2)nc2ccccc21	?	-3%	-14	nt	4%	-1%
COc1ccc(-n2c(SCC(=O)Nc3ccc(Br)cc3)nc(O)cc2=O)cc1	-4%	-3%	8	8%	25µM*	0%
O=C(CNC(=S)N(Cc1ccccc1)Cc1cccnc1)NC1CC1	-1%	-7%	-13	-10%	25µM*	0%
CCN(CC)c1cc2c(cc1F)c(=O)c(S(=O)(=O)c1ccc(OC)cc1)cn2Cc1ccccc1	nt	nt	nt	nt	32µM*	nt
COc1ccc(-c2nc(-c3cccs3)c(-c3cccs3)[nH]2)cc1OC	4%	-3%	-11	-3%	35µM*	0%
CC(=O)Nc1ccc(NC(=O)C(C)OC(=O)c2cccc(S(=O)(=O)N3CCCCC3)c2)cc1 (configuration not stated)	-6%	0%	3	-6%	28µM*	0%
Cc1cc(C)cc(OCC(=O)N/N=C/c2ccc([N+](=O)[O-])o2)c1	nt	2%	-88*	12%	54%	0%
COc1ccc(-n2c(SCC(=O)NCc3ccccc3)nc3n[nH]c(C)c3c2=N)cc1	nt	nt	nt	nt	67%	nt
Cc1cc(C)nc(NC(=O)/C=C/c2ccccc2Cl)c1	-2%	25µM*	15	?	1%	0%
COc1ccc(NS(=O)(=O)c2cc(NC(=O)/C=C/c3cccs3)ccc2N2CCOCC2)cc1	-7%	-22%	-15	-15%	28µM*	-1%
O=C(Nc1ccc(N2CCCCC2)cc1)c1ccc([N+](=O)[O-])o1	-3%	7%	-85*	-11%	nt	0%
COCCNC(=O)c1ccc2c(c1)NC(=O)C(CS(=O)(=O)Cc1ccc(F)cc1Cl)N2 (configuration not stated)	nt	nt	nt	nt	16µM*	nt
Cc1ccc(F)cc1NC(=O)COC(=O)c1ccc(S(C)(=O)=O)c([N+](=O)[O-])c1	nt	nt	-10	nt	0%	nt
Cc1cc(C(=O)N/N=C/c2ccc([N+](=O)[O-])cc2)c2ccccc2n1	2.8µM*	9%	2	3%	-2%	-1%
COc1ccc(-c2cc(=O)oc3cc(OC(C)C(=O)O)ccc23)cc1 (configuration not stated)	nt	-1%	-8	-7%	?	0%
CCOC(=O)c1ccc(N=c2sc(C(=O)OC)cc(=O)n2CCCN2CCOCC2)cc1	?	0%	-9	-14%	-1%	0%
COc1ccc(NC(=O)C(c2ccccc2)N(C)C(=O)/C=C\c2ccc3c(c2)OCO3)cc1 (configuration not stated)	nt	nt	nt	nt	4%	nt
O=C1NCCc2c1[nH]c1ccccc21	-4%	4%	1	1%	25µM*	0%
COc1ccc(COCC(O)CN2CCc3ccccc3C2)cc1OC (configuration not stated)	-1%	2%	3	-2%	28µM*	0%
CC(C)(C)c1ccc(S(=O)(=O)Nc2ccc(C(O)(C(F)(F)F)C(F)(F)F)cc2)cc1	nt	nt	nt	nt	0%	nt
O=C(NCCn1cc(SCc2ccc(F)cc2)c2ccccc21)c1c(F)cccc1F	10µM*	13%	-22	1%	1%	0%
COc1cc(CN2CCNC(=O)C2CC(=O)N2CCCN(C(C)=O)CC2)cc(OC)c1 (configuration not stated)	0%	-4%	10	-6%	16µM*	0%
O=C(NNC(=S)Nc1ccc(F)cc1)c1cccc([N+](=O)[O-])c1	4%	-2%	17	14%	nt	4%
COc1cc2[nH]c(=O)n(CCC(=O)NCCC(C)C)c(=O)c2cc1OC	2%	-3%	-5	-1%	20µM*	0%
SMILES	uPA surface inh	Mito fusion act	Giardia kill	p53 reactivation	ClpP mod	B2AR arrestin
N#Cc1ccc(C(=O)Nc2ccccc2-c2nc3ccccc3s2)c(F)c1	nt	nt	nt	nt	-19%	nt
Cc1ccc2[nH]c(CSc3nnc(NC(=O)COc4ccccc4)s3)cc(=O)c2c1	nt	nt	nt	nt	0%	nt
COc1cc(C2NC(=O)N(C)C3=C2C(=O)N(c2ccccc2)C3)ccc1O (configuration not stated)	nt	nt	nt	nt	-10%	nt
Cc1ccc(S(=O)(=O)NCc2ccccc2)cc1C(=O)N(C)Cc1ccccc1F	0%	4%	0	0%	16µM*	0%
Cc1c(Br)cc(C(=O)NCCCN2CCOCC2)c(C)c1C	-2%	-3%	-6	-1%	16µM*	0%
CCOc1ccc(NC(=O)CC2C(=O)N(c3ccccc3)C(=O)N2Cc2ccco2)cc1 (configuration not stated)	-2%	-1%	14	0%	25µM*	0%
Cc1ccc(NC(=O)CSc2nc(O)cc(=O)n2-c2ccc(C)cc2)cc1	10%	13%	27	17%	1%	0%
CC1Cn2c(nc3sc4c(c3c2=O)CCC4)N1CCO (configuration not stated)	0%	-6%	3	-5%	18µM*	0%
COc1ccc(C(C(=O)NCc2ccccc2)n2c(=O)c(-c3ccco3)nc3ccccc32)cc1 (configuration not stated)	nt	nt	nt	nt	4%	nt
Cc1oc(C(=O)O)cc1COc1ccc2c3c(c(=O)oc2c1)CCC3	2%	-2%	-6	20%	28µM*	1%
O=C(CC1(O)C(=O)N(CCc2ccccc2)c2ccc(Br)cc21)c1ccccc1O (configuration not stated)	nt	nt	nt	nt	-7%	nt
CCn1c(SCC(=O)Nc2ccc(NC(=O)c3ccco3)c(OC)c2)nc2ccccc2c1=O	-7%	?	-2	0%	28µM*	1%
O=C(Nc1ccccc1N1CCCCC1)c1ncoc1-c1cccc(F)c1	4%	-5%	4	-2%	-26%	0%
COc1cccc(CNC(=O)c2ccc(CS(=O)Cc3ccc(Cl)cc3)o2)c1 (configuration not stated)	nt	nt	nt	nt	1%	nt
O=C(Nc1nnc(-c2ccncc2)o1)c1ccc2ccccc2c1	-2%	12%	-25	18%	-4%	0%
N#Cc1ccccc1S(=O)(=O)N1CCN(C(=O)CN2CCCSc3ccccc32)CC1	-4%	6%	11	10%	0%	0%
Cc1cccc(OC(=O)c2cc(-c3ccc4c(c3)OCCO4)on2)c1	nt	nt	nt	nt	25µM*	nt
CCn1c([N+](=O)[O-])nc2c1c(=O)[nH]c(=O)n2C	10µM*	-3%	-1	-12%	0%	0%

Screening data (PubChem BioAssay)
